A short description of experiment [1]: antimalarial activity against Dd2 strain (AID 2302;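 active means growth inhibition above 50% at the single 2 µM test dose, taken to imply half-maximal potency below 2 µM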;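 further: 0% = DMSO untreated growth and 100% = chloroquine plus artemisinin killed control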). As to conditions: P. falciparum Dd2 in RBCs, LDH growth readout, 72 h; at 2 µM; active compounds read high.
Experiment [2] is described as follows: HepG2 cytotoxicity, primary screen, cytotoxicity control for P. falciparum antimalarial project, cell-based, ATP luminescence (AID 2303;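 active means inhibition above 50%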;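 further: 0% = DMSO wells and 100% = digitonin-killed cells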). As to conditions: HepG2 viability, 24-48 h, at 10 µM, active compounds read high.
Experiment [3] has as its target L-lactate dehydrogenase (Plasmodium falciparum (isolate CDC / Honduras)) (UniProt Q27743). The experiment can be described thus: PfLDH activity inhibition – cell lysate, 3D7 strain, counter-screen for P. falciparum growth inhibition project (AID 2304).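 Further: 0% = vehicle and 100% = reference inhibitor.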 As to conditions: P. falciparum 3D7 crude extract, LDH APAD/NBT absorbance; at 2 µM; active compounds read high.
Experiment [4] can be described thus: inhibition of 3D7 malaria parasite growth – strain 3D7 (AID 2306).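 Further: 0% = DMSO wells and 100% = chloroquine plus artemisinin control wells.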 The following applies: P. falciparum 3D7 erythrocytic growth, LDH absorbance, 72 h; at 2 µM; active compounds read high.
For experiment [5], the target named is Calcium-dependent protein kinase 1 (Plasmodium falciparum (isolate 3D7)) (UniProt P62344). The experiment can be described thus: PfCDPK1 kinase inhibitors, biochemical, TCAMS library (AID 1159585; cut-off not given, nearly all actives have IC50 up to about 0.98 µM;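 further: inhibitors leave more ATP so luminescence rises with inhibition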). As to conditions: recombinant PfCDPK1, Kinase-Glo ATP depletion luminescence. In general terms: Kinase-Glo measures the ATP left after a reaction by luminescence.
Experiment [6] concerns the target Plasmodium falciparum protein kinase 6 (PK6, PF3D7_1337100) (UniProt Q8IDW1). The experiment in a line: PfPK6 kinase inhibitors, biochemical, TCAMS library (AID 1159586). The following applies: recombinant PfPK6, Kinase-Glo ATP depletion luminescence.
The target of experiment [7] is Protein kinase 7 (PK7), Plasmodium falciparum 3D7 (PF3D7_0213400) (UniProt Q7YTF7). The experiment can be described thus: inhibition of Plasmodium PK7 catalytic activity – biochemical, TCAMS antimalarial set, Kinase-Glo luminescence (AID 1159587). As to conditions: recombinant PfPK7, Kinase-Glo ATP depletion luminescence.
Experiment [8] deals with Calcium-dependent protein kinase 4 (Plasmodium falciparum (isolate 3D7)) (UniProt Q8IBS5). The experiment in a line: PfCDPK4 kinase inhibitors, biochemical, TCAMS library (AID 1159588; cut-off not given, nearly all actives have IC50 up to about 0.91 µM). The following applies: recombinant PfCDPK4, Kinase-Glo ATP depletion luminescence.

The term inhibition denotes the relative decrease from the control value, in per cent.

A number with no mark means an inactive call. For some of these results: Measured potencies and affinities stand elsewhere. Active and inactive are the calls of the source. Unless noted, how the calls were made is not given here.

Sequence of Plasmodium falciparum protein kinase 6 (PK6, PF3D7_1337100) (Q8IDW1 1-305): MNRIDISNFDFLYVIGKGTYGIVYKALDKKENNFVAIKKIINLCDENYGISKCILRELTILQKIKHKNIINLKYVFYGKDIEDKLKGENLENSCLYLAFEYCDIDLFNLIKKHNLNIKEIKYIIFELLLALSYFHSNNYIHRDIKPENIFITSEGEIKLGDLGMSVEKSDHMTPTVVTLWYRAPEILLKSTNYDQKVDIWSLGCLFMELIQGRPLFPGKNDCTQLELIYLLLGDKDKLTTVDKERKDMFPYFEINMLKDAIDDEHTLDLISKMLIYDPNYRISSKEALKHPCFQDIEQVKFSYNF
Sequence of Protein kinase 7 (PK7), Plasmodium falciparum 3D7 (PF3D7_0213400) (Q7YTF7 1-343): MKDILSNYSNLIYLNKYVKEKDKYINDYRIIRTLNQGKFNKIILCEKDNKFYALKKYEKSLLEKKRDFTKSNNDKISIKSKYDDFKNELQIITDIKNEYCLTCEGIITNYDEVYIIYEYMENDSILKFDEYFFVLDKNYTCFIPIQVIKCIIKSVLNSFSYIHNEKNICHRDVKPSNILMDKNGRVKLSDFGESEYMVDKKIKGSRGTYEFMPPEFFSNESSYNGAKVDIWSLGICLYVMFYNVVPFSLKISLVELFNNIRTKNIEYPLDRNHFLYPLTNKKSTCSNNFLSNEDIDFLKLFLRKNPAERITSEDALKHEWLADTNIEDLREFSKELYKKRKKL
Sequence of Calcium-dependent protein kinase 4 (Plasmodium falciparum (isolate 3D7)) (Q8IBS5 whole entry, looked up): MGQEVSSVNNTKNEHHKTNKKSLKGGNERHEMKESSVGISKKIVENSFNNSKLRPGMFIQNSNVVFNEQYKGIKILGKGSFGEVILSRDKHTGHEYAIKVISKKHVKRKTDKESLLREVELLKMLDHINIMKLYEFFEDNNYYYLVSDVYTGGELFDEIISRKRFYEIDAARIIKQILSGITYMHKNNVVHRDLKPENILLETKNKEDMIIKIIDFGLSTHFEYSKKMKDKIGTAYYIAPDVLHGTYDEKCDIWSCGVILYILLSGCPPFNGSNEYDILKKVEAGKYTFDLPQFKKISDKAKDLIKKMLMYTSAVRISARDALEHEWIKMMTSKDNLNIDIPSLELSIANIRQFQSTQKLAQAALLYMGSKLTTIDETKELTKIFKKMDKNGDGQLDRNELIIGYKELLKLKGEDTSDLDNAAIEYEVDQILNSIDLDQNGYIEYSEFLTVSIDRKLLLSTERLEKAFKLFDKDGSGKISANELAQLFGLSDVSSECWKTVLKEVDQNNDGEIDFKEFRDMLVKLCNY
Sequence of L-lactate dehydrogenase (Plasmodium falciparum (isolate CDC / Honduras)) (Q27743 whole entry, looked up): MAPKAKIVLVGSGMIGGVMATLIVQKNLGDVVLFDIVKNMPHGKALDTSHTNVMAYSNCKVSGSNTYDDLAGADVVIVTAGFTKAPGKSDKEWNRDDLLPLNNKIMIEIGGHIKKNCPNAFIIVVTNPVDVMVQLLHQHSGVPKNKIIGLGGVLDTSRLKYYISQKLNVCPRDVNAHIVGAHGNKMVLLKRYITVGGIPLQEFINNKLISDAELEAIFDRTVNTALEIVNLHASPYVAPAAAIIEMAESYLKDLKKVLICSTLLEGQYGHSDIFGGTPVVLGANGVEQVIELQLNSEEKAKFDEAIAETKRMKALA
Sequence of Calcium-dependent protein kinase 1 (Plasmodium falciparum (isolate 3D7)) (P62344 whole entry, looked up): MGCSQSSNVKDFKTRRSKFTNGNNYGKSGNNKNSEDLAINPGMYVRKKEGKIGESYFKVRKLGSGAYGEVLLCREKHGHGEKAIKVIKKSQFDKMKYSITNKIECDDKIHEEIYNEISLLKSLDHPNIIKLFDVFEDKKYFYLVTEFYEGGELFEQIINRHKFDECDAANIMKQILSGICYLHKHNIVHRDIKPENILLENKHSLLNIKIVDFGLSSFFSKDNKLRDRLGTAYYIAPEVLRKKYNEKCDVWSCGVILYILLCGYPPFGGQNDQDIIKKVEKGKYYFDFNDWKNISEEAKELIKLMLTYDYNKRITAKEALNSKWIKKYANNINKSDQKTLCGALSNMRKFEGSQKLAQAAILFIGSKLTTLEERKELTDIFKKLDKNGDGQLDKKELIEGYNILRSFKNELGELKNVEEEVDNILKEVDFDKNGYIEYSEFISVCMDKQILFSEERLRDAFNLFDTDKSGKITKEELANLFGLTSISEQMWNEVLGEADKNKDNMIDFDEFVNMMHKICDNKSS

Turning to `Cc1cc(N[C@@H](Cc2ccccc2)C(=O)NCc2cccs2)nc(NCCc2ccc(F)cc2)n1`, the growth inhibition is 83% (active) in experiment [1] and 100% (active) in experiment [4]. The inhibition in experiment [2] and in experiment [3] was 3% each time. Moreover, the result in experiment [5], in experiment [6], in experiment [7] and in experiment [8] was inactive.
For the compound `O=C(Nc1cccc(-c2cccc(-c3nc4ccccc4[nH]3)c2)c1)Nc1ccc(Cl)c(Cl)c1`, the growth inhibition in experiment [1] was 98% (active); in experiment [4], 101% (active). For the same compound, the inhibition was 78% (active) in experiment [2] and -3% in experiment [3]. The result in experiment [5], in experiment [6], in experiment [7] and in experiment [8] was inactive.
As for `CCN(CC)CCCNc1nccc(N2CCc3ncnc(Nc4ccc(OCc5cccc(F)c5)c(Cl)c4)c3C2)n1`, the growth inhibition was 95% (active) in experiment [1] and 101% (active) in experiment [4]. Further, the inhibition was 100% (active) in experiment [2] and 7% in experiment [3]. Besides, the outcome in experiment [5], in experiment [6], in experiment [7] and in experiment [8] was inactive.
As for `O=C(Nc1cccc(OC2CCN(Cc3ccsc3)CC2)c1)c1ccc(C(F)(F)F)cc1`, the growth inhibition is 5% in experiment [1] and 98% (active) in experiment [4]. Moreover, the inhibition in experiment [2] was 25%; in experiment [3], -2%. In addition, the outcome in experiment [5], in experiment [6], in experiment [7] and in experiment [8] was inactive.
As to `CCc1cn2c3c(cc(C(=O)N[C@@H](Cc4ccccc4)[C@H](O)CNC4CCOCC4)cc13)N(CC(F)(F)F)S(=O)(=O)CC2`, the growth inhibition in experiment [1] and in experiment [4] was 98% (active) each time. Further, the inhibition in experiment [2] is 4%; in experiment [3], -2%. The result in experiment [5], in experiment [6], in experiment [7] and in experiment [8] was inactive.
For the compound `O=C(/C=C/c1ccc(Cl)c(Cl)c1)NC1CCC(CN2CCC(c3nc4ccc(O)cc4[nH]3)CC2)CC1` (stereo not given), the growth inhibition was 84% (active) in experiment [1] and 101% (active) in experiment [4]. Further, the inhibition in experiment [2] was 41%; in experiment [3], -6%. Further, the outcome in experiment [5], in experiment [6], in experiment [7] and in experiment [8] was inactive.
Turning to `COc1cc2nc(C)nc(Nc3ccc(Oc4ccccc4)cc3)c2cc1OC`, the growth inhibition in experiment [1] is 72% (active); in experiment [4], 101% (active). Besides, the inhibition in experiment [2] was -8%; in experiment [3], 6%. Besides, the result in experiment [5], in experiment [6], in experiment [7] and in experiment [8] was inactive.
Regarding `COc1ccc(CCNc2nc(SCc3ccccc3Cl)nc3ccccc23)cc1OC`, the growth inhibition is 2% in experiment [1] and 94% (active) in experiment [4]. The inhibition is 27% in experiment [2] and 0% in experiment [3]. Moreover, the result in experiment [5], in experiment [6], in experiment [7] and in experiment [8] was inactive.
As to `Cc1cc(NN=Cc2ccccc2Cl)c2cccc(C)c2n1`, the growth inhibition is 98% (active) in experiment [1] and 97% (active) in experiment [4]. The inhibition in experiment [2] was 10%; in experiment [3] it was 2%. Moreover, the result in experiment [5], in experiment [6], in experiment [7] and in experiment [8] was inactive.
For the compound `CCN(Cc1ccc(-c2ccc(C(F)(F)F)cc2)cc1)C(=O)Cn1c(SCc2cccc(F)c2F)cc(=O)c2cc(CN3CCCCC3)ccc21`, the figures for the growth inhibition in experiment [1] and in experiment [4] were 50% (active) and 101% (active), respectively. Also, the inhibition was 95% (active) in experiment [2] and 2% in experiment [3]. The result in experiment [5], in experiment [6], in experiment [7] and in experiment [8] was inactive.
On to `COc1ccc(Nc2ccnc3cc(-c4ccccn4)ccc23)cc1OC`, for which the growth inhibition in experiment [1] is 26%; in experiment [4], 91% (active). In addition, the inhibition in experiment [2] is 14%; in experiment [3], 1%. For the same compound, the result in experiment [5], in experiment [6], in experiment [7] and in experiment [8] was inactive.
Regarding `CCCCCCc1cc(Oc2c(I)cc(C[C@H](N)C(=O)O)cc2I)ccc1O`, the growth inhibition is -5% in experiment [1] and 97% (active) in experiment [4]. Moreover, the figures for the inhibition in experiment [2] and in experiment [3] were -2% and -1%, respectively. In addition, the result in experiment [5], in experiment [6], in experiment [7] and in experiment [8] was inactive.
Take `CC(C)COc1ccc(Cl)cc1Cc1ccc(-c2nc3c(F)cccc3[nH]2)o1`: the growth inhibition is 47% in experiment [1] and 98% (active) in experiment [4]. Besides, the inhibition is 15% in experiment [2] and -1% in experiment [3]. The outcome in experiment [5], in experiment [6], in experiment [7] and in experiment [8] was inactive.
As for `COc1ccc(CCC(C)N2C[C@@H](N)[C@H](c3cn(C)c4cnccc34)C2)cc1` (stereo not given in full), the figures for the growth inhibition in experiment [1] and in experiment [4] were -4% and 98% (active), respectively. The inhibition is 5% in experiment [2] and -1% in experiment [3]. Also, the result in experiment [5], in experiment [6], in experiment [7] and in experiment [8] was inactive.
Consider `CCNc1cc(C(=O)N[C@@H](Cc2ccccc2)[C@H](O)CNCc2cc(C#N)ccc2OC)cc(N2CCCC2=O)c1`, for which the growth inhibition in experiment [1] is 51% (active); in experiment [4] it was 85% (active). For the same compound, the results for the inhibition in experiment [2] and in experiment [3] were -1% and -3%, respectively. The result in experiment [5], in experiment [6], in experiment [7] and in experiment [8] was inactive.
As for `Cc1cc(C)c(S(=O)(=O)N2CCCCC(c3cccc(C(F)(F)F)c3)=N2)c(C)c1`, the growth inhibition is 95% (active) in experiment [1] and 94% (active) in experiment [4]. The inhibition in experiment [2] was -1%; in experiment [3], -2%. The outcome in experiment [5], in experiment [6], in experiment [7] and in experiment [8] was inactive.
Regarding `COC(=O)C(Cc1ccccc1)NC(=O)NC1CCN(c2ccnc(Nc3ccc(F)cc3)n2)C1` (stereo not given), the growth inhibition in experiment [1] is 14%; in experiment [4], 90% (active). The figures for the inhibition in experiment [2] and in experiment [3] were 0% and -3%, respectively. The result in experiment [5], in experiment [6], in experiment [7] and in experiment [8] was inactive.
In the case of `O=C(Nc1ccc2c(c1)CCN(C1CCC1)CC2)c1cn(-c2ccccc2)nc1-c1ccccc1`, the growth inhibition is 10% in experiment [1] and 103% (active) in experiment [4]. The values for the inhibition in experiment [2] and in experiment [3] were 38% and 3%, respectively. Moreover, the outcome in experiment [5], in experiment [6], in experiment [7] and in experiment [8] was inactive.
As for `COc1ccc(CN2CCC(NCc3cccc([N+](=O)[O-])c3)CC2)cc1`, the growth inhibition in experiment [1] was 3%; in experiment [4], 92% (active). The inhibition in experiment [2] is 6%; in experiment [3], 2%. Further, the outcome in experiment [5], in experiment [6], in experiment [7] and in experiment [8] was inactive.
On to `Cc1noc(=O)c2ccc(NC(=O)C(O)(CSc3ccccc3)CC(C)C)cc12` (stereo not given), for which the growth inhibition in experiment [1] is 89% (active); in experiment [4] it was 99% (active). Besides, the inhibition in experiment [2] was -15%; in experiment [3], 0%. Besides, the result in experiment [5], in experiment [6], in experiment [7] and in experiment [8] was inactive.

The record behind these values is PubChem BioAssay.
